The values that follow come from PubChem BioAssay (Tox21).

SMILES strings stand for the structures. Several values for one entry are separate records, joined by “and”; a condition that tells them apart may be missing. Identical values can stand only once. Inconclusive results are not listed. Where a call stands in place of a potency, no number is given. Unmarked numbers belong to inactive results. Activity calls are given as the source filed them. Calls follow the shape of the dose curve; as a rule, active = well fitted activation curve with a large enough effect; inconclusive = small, poorly fitted or top-dose-only effect; inactive = flat fitted curve, though single readings scatter.

The nature of this test: qHTS assay to identify small molecule phospholipidosis (PLD) inducers (AID 1259344). The following applies: HepG2 phospholipidosis, LipidTOX Red imaging, 24 h; series mostly up to 38.3 µM. Put shortly: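 Cells (HepG2, 900 per well) attach for 4 h, receive LipidTOX Red and compound together, incubate 24 h at 37 C, are fixed 30 min with paraformaldehyde/Hoechst, then imaged at one site per well.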
With `CCCCC[C@H](O)/C=C/[C@@H]1[C@@H](C/C=C\CCCC(=O)O)[C@@H](O)C[C@H]1O`, the Potency entry was “inactive”.

Consider `N[C@@H](Cc1cnc[nH]1)C(=O)O`, for which the Potency entry was “inactive”.

As for `CC(=NCc1ccccc1)c1ccccc1O`, the Potency result was “inactive”.

Take `CC(C)(S)C(=O)N[C@@H](CS)C(=O)O`: the Potency entry was “inactive”.

`CN[C@H](CC(C)C)C(=O)N[C@H]1C(=O)N[C@@H](CC(N)=O)C(=O)N[C@H]2C(=O)N[C@H]3C(=O)N[C@H](C(=O)N[C@@H](C(=O)O)c4cc(O)cc(O)c4-c4cc3ccc4O)[C@H](O)c3ccc(c(Cl)c3)Oc3cc2cc(c3O[C@@H]2O[C@H](CO)[C@@H](O)[C@H](O)[C@H]2O[C@H]2C[C@](C)(N)C(O)[C@H](C)O2)Oc2ccc(cc2Cl)[C@H]1O` (stereo partly specified): the Potency result is “inactive”.

As to `COc1ccc(/C=C/C(=O)O)cc1`, the Potency entry is “inactive”.

As to `C=C1[C@@H]2CC[C@@H](C2)C1(C)C`, the Potency result was “inactive”.

As to `CCCCCCCCCCCC[n+]1ccc2ccccc2c1`, the Potency result was “inactive”.

Consider `C[C@H](O)CN(C)C`, for which the Potency result is “inactive”.

In the case of `CC(C)(C)C(=O)OCC(=O)[C@H]1CC[C@H]2[C@@H]3CCC4=CC(=O)CC[C@]4(C)[C@H]3CC[C@]12C`, the Potency entry is “inactive”.

As for `CCC(NC(C)C)C(O)c1ccc(O)c(O)c1` (stereo unspecified), the Potency entry is “inactive”.

Take `O=C1c2ccccc2C(=O)C1c1ccc(F)cc1`: the Potency result was “inactive”.

`Nc1c(CC(=O)O)cccc1C(=O)c1ccccc1`: the PLD induction was -2.85% [at 7.66 µM] and -2.33% [at 7.66 µM].

As to `OCCCNc1ccccc1`, the Potency result is “inactive”.

Take `Cc1ncc(C[n+]2csc(CCOP(=O)(O)O)c2C)c(N)n1`: the Potency entry is “inactive”.

As for `Cc1cc(C(=O)NCCc2ccc(S(=O)(=O)NC(=O)NN3CCCCCC3)cc2)no1`, the Potency result was “inactive”.
